The results in this text go back to PubChem BioAssay.

Unmarked numbers belong to inactive results. Activity calls are given as the source filed them.

This experiment can be described thus: basal CRE-LacZ reporter activity in PC12 – cell-based, unstimulated, primary screen (AID 1145). The following applies: no forskolin, luminescence, 4.5 h, higher = more signal, called active from +8 up or from −8 down.
Regarding `C=CCC(OC(C)=O)[C@@H]1[C@@H](N(Cc2cccc3ccccc23)C(=O)c2cccc3ccccc23)c2cc(OCCCO)ccc2N1C(=O)c1ccc2ccccc2n1` (stereo partly specified), the z-score is 0.265. The result for `COc1ccc(C(O)C2C=CC3C(=O)NC(=O)C3N2Nc2ccccn2)cc1OCc1ccccc1` (stereo unspecified) reads 0.629. The result for `CCCN1C(=O)[C@@]2(CCC(=O)OC(C)(C)C)N=C(c3ccc(OCCCO)cc3)O[C@H]2c2ccccc21` reads 1.46.

Turning to `COc1cccc(C(=O)O[C@H]2CC[C@]3(C)C4=C(CCC3C2(C)C)[C@]2(C)CC[C@H]([C@H](C)CCCC(C)C)[C@@]2(C)CC4)c1` (stereo partly specified), the z-score was 1.21.

For `COc1cc2c(cc1OC)CN(C(=O)[C@@H]1[C@H]3C(=O)O[C@H](c4ccccc4)[C@H](c4ccccc4)N3[C@H](c3ccccc3OCCO)[C@@]13C(=O)Nc1ccc(C#CCNC(N)=O)cc13)CC2`, the z-score was -0.168. With `CN(C)CCCCNC(=O)[C@H]1C[C@H]2C(=O)N[C@@H](Cc3ccccc3)C(=O)N2[C@H]1c1ccc(O)cc1`, the z-score was -1.9. For `COc1ccc(CCN2C(=O)[C@@]3(Cc4ccccc42)c2ccccc2C(=O)N(Cc2ccccc2Cl)[C@H]3c2ccc(CO)cc2)cc1` the value was 0.558. The result for `CCCCCCCCCCC(O)C1C=CC2C(=O)N(Cc3ccccc3)C(=O)C2N1n1cnnc1` (stereo unspecified) reads -0.0137; that for `COCCOC(=O)N1C(=O)[C@@]2(c3cc(C#CCC(C(=O)OC)C(=O)OC)ccc31)[C@H](C(=O)N1CCN(c3ncccn3)CC1)[C@H]1C(=O)O[C@H](c3ccccc3)[C@H](c3ccccc3)N1[C@@H]2c1ccc(OCCO)cc1`, -1.83.

`C=C(COC)C(=O)CC[C@@H](OC(=O)c1cccnc1)c1ccc(CO)o1`: the z-score was 0.611. Regarding `C=C[C@@H](COC(C)=O)N(Cc1ccc([N+](=O)[O-])cc1)S(=O)(=O)c1ccc(Br)cc1`, the z-score is 0.661.

Turning to `O=C1O[C@@H](c2ccccc2)[C@@H](c2ccccc2)N2[C@@H](c3ccc(O)cc3)[C@]3(C(=O)Nc4ccc(C#CC5(O)CCCCCC5)cc43)[C@@H](C(=O)N3CCCCCCC3)[C@H]12`, the z-score is 0.362. Turning to `COC(=O)C[C@@H]1C[C@H](C)[C@]2(O1)C(=O)N(Cc1ccccc1)c1ccc(NC(C)=O)cc12`, the z-score is 3.56. The result for `CC(C)(C)N1CC=CC23O[C@@H]4C=CCOC(=O)[C@@H]4[C@H]2C(=O)N(CCCCCO)[C@@H]3C1=O` (stereo partly specified) reads -0.631. For `C=CCN1C(=O)[C@]2(O[C@H](CCO)[C@@H]([Si](C)(C)c3ccc(OC)cc3)[C@@H]2C)c2cc(NC(=O)[C@H](C)O)ccc21` the value was 6.89; for `C=CC(=C)C1=CCO[C@@H]1[C@H]1CCCN1S(=O)(=O)c1ccccc1[N+](=O)[O-]`, 0.124.

For `COc1ccc(NN2C(C(O)c3ccc(OC)c(OCc4ccccc4)c3)C=CC3C(=O)N(C4CCCCC4)C(=O)C32)cc1` (stereo unspecified), the z-score is -0.322. The result for `[N-]=[N+]=NCc1ccccc1[C@@H]1OC(c2ccc(OCCCO)cc2)=N[C@]1(Cc1ccccc1)C(=O)N1CCCCC1` reads 1.56; that for `CC(C)(C)N1CC=CC23O[C@@H]4/C=C\CCCOC(=O)C4[C@H]2C(=O)N(CCO)[C@@H]3C1=O` (stereo partly specified), -0.492; that for `O=C1O[C@H](c2ccccc2)[C@H](c2ccccc2)N2[C@H]1[C@@H](C(=O)O)[C@]1(C(=O)Nc3ccc(C#CC4=CCCCC4)cc31)[C@H]2c1ccc(OCCO)cc1`, 0.0816.

Consider `COC(=O)C[C@H]1O[C@]2(C(=O)N(Cc3ccccc3)c3ccc(NC(C)=O)cc32)[C@@H](C)[C@@H]1[Si](C)(C)c1ccc(OC)cc1`, for which the z-score is 1.84. For `CC(C)CNC(=O)[C@@H]1c2ccccc2C(=O)N(Cc2cc(C(F)(F)F)cc(C(F)(F)F)c2)[C@H]1c1ccc(CO)cc1` the value was -0.0512. Consider `COc1ccccc1CN1C(=O)c2ccccc2[C@@H](C(=O)NCCN2CCOCC2)[C@@H]1c1ccc(CO)cc1`, for which the z-score was 0.001. The result for `NCCCCCCNC(=O)[C@H]1C[C@H]2C(=O)NCC(=O)N2[C@H]1c1cccc(OCCO)c1` reads -0.675; that for `COCCOC(=O)N1C(=O)[C@@]2(c3ccccc31)[C@H](C(=O)NC[C@H](O)c1ccccc1)[C@H]1C(=O)O[C@H](c3ccccc3)[C@H](c3ccccc3)N1[C@@H]2c1ccc(OCCO)cc1`, -1.83. The result for `CC(C)N1CC=CC23O[C@@H]4C=CCOC(=O)[C@@H]4[C@H]2C(=O)N(CCO)[C@@H]3C1=O` (stereo partly specified) reads -1.3; that for `COC(=O)[C@@]1(Cc2ccccc2)[C@H]2c3cc(C(=O)N4CCCC4)n(C)c3C[C@H]2CN1C(=O)c1ccccc1`, -0.182. The result for `O=C1[C@]2(CO)C=C(Br)[C@@H](C[C@@H]2c2ccccc2)[C@@]12CO2` reads 1.12. For `CCCCC(O)C1C=CC2C(=O)N(C3CCCCC3)C(=O)C2N1Nc1ccc(OC)cc1` (stereo unspecified), the z-score was 0.276. For `COc1ccc(C(O)C2C=CC3C(=O)N(c4ccccc4)C(=O)C3N2Nc2ccc([N+](=O)[O-])cc2)cc1OCc1ccccc1` (stereo unspecified), the z-score is -0.387.

In the case of `Cc1ccc(S[C@]2(C(=O)NCc3ccccc3)CC(=O)N(Cc3ccccc3)[C@@H]2c2ccc(CO)cc2)cc1`, the z-score is -0.735.

Turning to `C=C(COC)/C(=C/C[C@H](OC(=O)c1ccncc1)c1cccc(OCCO)c1)c1cc(C(=O)OC)ccc1OC`, the z-score is 8.63 (active). For `COC(=O)[C@@]1(Cc2ccccc2)[C@H]2c3cc(C(=O)N(C)C)n(Cc4cc(C)n(C)n4)c3C[C@H]2CN1C(=O)c1ccccc1` the value was 2.3; for `COC(=O)[C@@]1(Cc2ccccc2N=[N+]=[N-])COC(c2ccc(OCCCO)cc2)=N1`, 0.675; for `CN1CCC(CCCO)=CC1c1ccc(CN2CCCC2)cc1` (stereo unspecified), -0.974. As for `CC(=CC1CCCCC1)[C@@H](NC(=O)c1ccc(C(F)(F)F)cc1)c1ccc(-c2ccccc2)cc1`, the z-score is 0.587.
